The values that follow come from PubChem BioAssay (EPA / NIEHS).

In general, AC50 refers to the concentration at which the activity in the assay is half-maximal.

Activity calls are given as the source filed them. Rule for the calls: active = hit-call score of the fitted dose curve at least 0.9, where 1 is the maximum; inactive = score below 0.9.

Read-out in this experiment: Fatty Acid-Binding Protein 1 (FABP1), FABP1 (gene 2168)
The experiment can be described thus: LTEA_HepaRG_FABP1: Life Technologies and Expression Analysis (LTEA) Assay for Fatty Acid-Binding Protein 1 (FABP1) using HepaRG (AID 2283494). As to conditions: mRNA level, 48 h; actives raise or lower the signal. On the procedure:
LTEA_HepaRG is a cell based, multiplexed-readout assay that uses HepaRG, a human liver cell line, with measurements taken at 48 hours after chemical dosing on a 96-well plate.LTEA_HepaRG_FABP1 is one of 102 assay component(s) measured in the LTEA HepaRG cell culture assay. It is a marker of Steatosis.Data from the assay component LTEA_HepaRG_FABP1 was analyzed into 1 endpoint. This assay endpoint, LTEA_HepaRG_FABP1, was analyzed with bidirectional fitting relative to DMSO as the negative control and baseline of activity. Using a type of inducible reporter, measures of mRNA induction for gain or loss-of-signal activity can be used to understand regulation of transcription factor activity. To generalize the intended target to other relatable targets, this assay endpoint is annotated to the transporter intended target family, where the subfamily is fatty acid carrier protein.
A total of 1060 chemcials from the ToxCast library were tested in eight-point concentration-response experiments. Cell culture and cytotoxicity assays were conducted at Thermo Fisher Scientific's Custom Services facility (Madison, WI). A single lot of human HepaRG cells (Thermo Fisher Scientific, Frederick, MD) was used for the cell culture experiments. 96-well format collagen type I coated plates of human HepaRG cells were prepared using established methods. Briefly, cryopreserved HepaRG cells were thawed, plated at a density of approximately 100,000 cells/well in HepaRG Thaw, Plate, and General Purpose media (HPRG770, Thermo Fisher Scientific), and incubated for 48 hours. 0.5% DMSO was selected as vehicle control to balance the requisite need of DMSO in HepaRG cultures to maintain differentiation (for example, baseline metabolism, proportions of hepatocytes vs. cholangiocytes), while enabling further hepatic receptor pathway activation (for example, PXR and CAR) in response to chemical exposure. 48 hours after plating, the culture medium was replaced with HepaRG Serum-Free Incudtion Media. Cells were exposed to each test chemical in duplicate and maintained in CO2 incubators for another 48 hours. Chemical plates were thawed to room temperature and 200x concentrations of treatment groups were prepared. 8-point conentration-reponse curves were made with the highest exposure at 100 uM, followed by half-log dilutions, all in 0.5% DMSO. Each test plate contained variouse controls, induction positive controls (1mM phenobarbital), cytotoxicity positive controls ([…] aflatoxin B1), vehicle controls (0.5% DMSO), and total lysis controls (0.5% DMSO). Cell morphology images were taken using an Essen IncuCyte FLR automated microscope, with six 96-well plates imaged in about 24 minutes. Images were captured and exported and JPEG files. Spent culture media was transfered to black-well plates for the LDH assay, and remaining media was sorted at -80 C for later use. Cells were treated with RLT buffer and frozen until shipped for gene expression analysis. Total RNA was isolated from the cell suspension in 75 uL of Buffer RLT (Qiagen, Germantown, MD 20874) by Quintiles/Expression Analysis (Durham, NC) using a custom isolation procedure. Total RNA from each plate well was transferred to a preamplification plate. Fluidigm's 96.96 Dynamic ArrayTM (Fluidigm, Amsterdam, the Netherlands) technology was used for gene expression analyses by quantitative reverse transcription polymerase chain reaction (qRT-PCR, performed by Quintiles/Expression Analysis, Durham, NC)89. Standard TaqManTM Assays (Applied Biosystems/ThermoFisher Scientific, Foster City, CA) were used to assess the expression of 93 genes selected based on their selectivity and sensitivity to important hepatic receptors known to be modulated by environmental chemicals; importance in human hepatocyte functionality; and hepatotoxicity. […]
Consider `Nc1ccc2c(c1)C(=O)c1ccccc1C2=O`, for which the AC50 is 13.6 µM (active). On the same count and under the same terms, in the case of `CCCCC(CC)COC(=O)CC(C(=O)OCC(CC)CCCC)S(=O)(=O)O` (stereo not given) it was 91.6 µM (active).

In the case of `O=c1c(O)c(-c2ccc(O)c(O)c2)oc2cc(O)cc(O)c12`, the compound was classed as inactive. Consider `c1cc(-c2ccncc2)ccn1`, for which the outcome was inactive. Same read-out and setting: for `Cc1ccc(C(C)C)c(O)c1` the value was “inactive”. The same measure, in the same setting: for `C1CCC(SSC2CCCCC2)CC1` the value was “inactive”; for `Cc1ccc(C)c(O)c1C`, “inactive”. Still for that read-out and setting: in the case of `CCCCN(CCCC)CCCC` it was “inactive”; in that of `Cc1ccccc1Cl`, “inactive”.

With `CC(C)c1ccc(C(=O)N=C(N)N)cc1S(C)(=O)=O`, the outcome was inactive.

For `CN1CCCC1=O`, the call was inactive. Still for that read-out and setting: in the case of `C=CCc1ccc(O)c(OC)c1` it was “inactive”; in that of `Clc1cc(Cl)c(Cl)cc1Cl`, “inactive”; in that of `CCCCCCCCCCO`, “inactive”. Same read-out and setting: in the case of `CCCCOC(=O)CCCCCCCCC(=O)OCCCC` it was “inactive”; in that of `COC(=O)c1ccc(O)cc1`, “inactive”. Same read-out and setting: in the case of `FC(F)(F)C(F)(F)C(F)(F)C(F)(F)C(F)(F)C(F)(F)CCI` it was “inactive”.

Turning to `CC1(C)CC(N=C=O)CC(C)(CN=C=O)C1` (stereo not given), the half-maximal activity concentration (AC50) is 26.2 µM (active). Take `COCCOCCOC`: the outcome was inactive.

Turning to `NCCO`, the compound was called inactive. The same measure, in the same setting: in the case of `COc1ccc2c(c1)c(CC(=O)O)c(C)n2C(=O)c1ccc(Cl)cc1` it was “inactive”; in that of `O=C(N[C@@H](Cc1ccccc1)[C@@H](O)C(=O)N1C[C@@H](O)[C@@H](O)C1)c1cc2cc(Cl)ccc2[nH]1`, “inactive”. Same read-out and setting: for `CCCCCCOCCO` the value was “inactive”; for `CCCCCCCCCCCCCCCCCC(=O)O`, “inactive”. In the case of `CNCc1cc(F)ccc1Oc1ccc(Cl)c(Cl)c1`, the concentration at half-maximal activity (AC50) was 84 µM (active). On to `Cc1ccc2ncccc2c1`, for which the call was inactive.

For the compound `COc1ccc(C)cc1N`, the outcome was inactive. `OC[C@@H](O)[C@@H](O)[C@H](O)[C@H](O)CO`: the compound was classed as inactive.

Take `CN[C@H]1CC[C@@H](c2ccc(Cl)c(Cl)c2)c2ccc(S(N)(=O)=O)cc21`: the AC50 is 50 µM (active). The same measure, in the same setting: in the case of `COc1ccc(S(=O)(=O)N2C(=O)[C@@](c3ccccc3OC)(N3C[C@H](O)C[C@H]3C(=O)N(C)C)c3cc(Cl)ccc32)c(OC)c1` it was 26.9 µM (active). On to `CNC(=O)[C@H]1O[C@@H](n2cnc3c(NCc4cc(Cl)ccc4OCc4cc(C)no4)ncnc32)[C@H](O)[C@@H]1N`, for which the compound was called inactive. Still for that read-out and setting: in the case of `Cc1nc(-c2ccc3c(c2)CCN(CCC2CCC(NC(=O)/C=C/c4ccc(F)cc4)CC2)CC3)no1` (stereo not given) it was “inactive”; in that of `O=c1[nH]cc(F)c(=O)[nH]1`, “inactive”.

For the compound `CCCCCCCCCCCC(=O)OC`, the compound was classed as inactive. `Oc1ccc2c(c1)OC[C@@H](N1CCC(O)(c3ccc(F)cc3)CC1)[C@H]2O`: the compound was classed as inactive.

`CC(CO)OC(C)CO` (stereo not given) (tested in a mixture with another compound): the call was inactive. On the same count and under the same terms, in the case of `Cc1ccc(C)c(C)c1` it was “inactive”. `NC(=O)Cn1c(=O)cc(CCN2CCN(c3nccc4sccc34)CC2)c2ccc(F)cc21`: the AC50 was 12.3 µM (active). As for `CC(=O)C(C)=CC1C(C)=CCCC1(C)C` (stereo not given), the compound was called inactive. Consider `CC(=O)Oc1ccccc1C(=O)O`, for which the call was inactive.
